Measured values as given in the supplement of paper PMC11417369.
The full ranking holds about 25,000 sequences; the median of “ln(normalized median fluorescence intensity)” is about 7.1, and the highest 2% start at about 10. This excerpt belongs to a sample that is enriched for the highest values.

What follows are sequences tested on PfSIP2 AP2 domain 1 (GST-tagged) (assay: gcPBM binding intensity (ln(normalized median fluorescence intensity)); higher = stronger DNA binding).
How it was run: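 For binding intensity, the highest Masliner-normalised natural-log median intensity across replicate spots of either probe orientation was taken. Protein bound to the array was stained with Alexa488 anti-GST antibody and scanned at 488 nm. The protein, GST-tagged P. falciparum DNA-binding domains from E. coli at about 25 μg on average, had been applied for 1 h to an Agilent 4 × 180k array of primer-extended double-stranded 36-bp intergenic genomic probes and negative controls.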

Row | Sequence | gcPBM binding intensity (ln)
1 | TATTAACTCAATAGCGCACACTTTTAATATTTTATA [CACACA_site4973] | 7.33
2 | AACAAGTTGCATGGTGCACACATGTATTTATATCTA [CACACA_site5414] | 11.8
3 | ATAAATGAACAAGTGGCACACACACCGTATAACTAA [CACACA_site9047] | 6.91
4 | GTATATAATTTATGTGCACACACTCCTATTTTTAGC [CACACA_site49] | 8.89
5 | ATATATATTATATGCACACTAATAAGACTATTTAAA [CACACA_site3554] | 9.68
6 | TTACTATGTAAACACACATGCAATATATGTTAAGCC [TGCATGCA_site253] | 6.91
7 | GCACTAAAAAAATAAACACACAGATTTATATAATAT [CACACA_site1381] | 6.83
8 | AATATATCCTATTCGAACAAAAATACATGCACATAT [CACACA_negctrl_site1058] | 9.28
9 | GAAGTAGATGGAAAAGTGCACTGTAATGGTTATATT | 10.3
10 | AAGGAGCCTATGAACACACACATGTACATATATTAA [CACACA_site4084] | 7.03
11 | AAGGATTATTTTAATCGTACATGTGTAAATAATATA [XGTACX_site6177] | 6.98
12 | TATGTATGTGCTTGTGCGCACCGATAATATAGCCAA | 9.96
13 | TATGTATGTTAGTGTGCACACATAAATATTATATAT [CACACA_site9121] | 9.26
14 | TCTGTAAATACGTGCACACACAAATCACAAATGTGA [CACACA_site330] | 9.89
15 | CATAACATAAAATAGGTGCACAAAAATTGTAATTGA | 11.2
16 | TGCACAAAATTATGCACACACCTAAAATTAATTTTT [CACACA_site5596] | 8.28
17 | ATATATATATATATAACACACGTGTATTTATCTGTA [CACACA_site5922] | 9.33
18 | CATATAAAAATATATGCACACAAATAAAAAATTATA [CACACA_site9210] | 7.29
19 | TTTTGTCAACATTTTTATATTAGGTCTTGAACGATT [GTGCAC_negctrl_site72] | 6.9
20 | AAAAAAACAACATGCACACGCACACCCAAAAAAAGC [CACACA_site72] | 7.96

Row | Sequence | gcPBM binding intensity (ln)
21 | TAAATATATATATGTGTGCACTTCTTCATTTTAATA [GTGCAC_site9537] | 9.97
22 | TCCTTTTGAACCCTTTTTCTCACAAGACCTTTATAT [TGCATGCA_negctrl_site413] | 7.05
23 | AAAATAAAAATAAAAGCACACATAAATATATATATA [CACACA_site8409] | 8.73
24 | TATAATATAATATATGCACACAAATATGTATATATG [CACACA_site8664] | 7.15
25 | TCATAATGAAAACAAGCACACATACATAAAATAAAA [CACACA_site9069] | 7.01
26 | ATTAAGACACATTGCACACGTGCACCCATAGAAAAA [CACACA_site408] | 12.2
27 | AAAATACACGATAGTTGTACATTAAATGTATACAAT [XGTACX_site360] | 6.91
28 | AATGTACCCACACCCACACACAAACAAATATATATA [CACACA_site2751] | 7.47
29 | TTGGGTGCATATATTTGTACACATTATTTCTATTTT [XGTACX_site3688] | 12
30 | TTCTATTTTTTAAAAGTGCATATTATAAATATATAT | 9.04
31 | TATAAATTTTGTTTAGCACACACACCGACATACATA [CACACA_site9033] | 7.28
32 | CTACCTTTAATATATACACACACATAAAAAAAATAT [CACACA_site8548] | 7.44
33 | TCCTTATATTTGCACACACACACAAGAAAATGAAAA [CACACA_site6613] | 8.3
34 | CATACACAAGAAAATTCACACACACCCATATATATA [CACACA_site9288] | 7.73
35 | ATTTTGTTATGAAACACACACATATAAATATAAATA [CACACA_site7679] | 7.26
36 | TTTTCTAAATAAATAGTGCATTTATTATATATACAT [GTGCAC_site9766] | 9.15
37 | ATATATATTTTAATAACACACATATATTATATTATA [CACACA_site4387] | 7.06
38 | AATATAAGAATATATACACACATAAATACATACATA [CACACA_site4128] | 7.01
39 | TTTAGTGAGTTTGTTGTGCACTGAAAAAATTACAAT | 10.5
40 | GTTATAAATGCATATACACACATACGTACATACATA [CACACA_site7655] | 7.4

Row | Sequence | gcPBM binding intensity (ln)
41 | CCCCCCCACGAACACACACACATACATACCACATAT [CACACA_site7149] | 9.05
42 | ATATCAATTTTTGGTGGTACGTAGGAAGTTTCAGAA [XGTACX_site6881] | 7.4
43 | ATAATTAAGTTATGTGTGCACTGTTAAAAATAAATG | 10.4
44 | CCTTTCCTTTTATAAGTGCATATAACAAATGTATAC [GTGCAC_site9872] | 8.88
45 | TTTTTTTTTTTTTTTTGTCCGTACTGCTTTGTGTTT [XGTACX_site3687] | 6.99
46 | TACCATAATCAATGCACACATAACAAAATATTATTA [CACACA_site2722] | 7.33
47 | ATGAACTAAACTAATCGTACAATAAGTTTTATTATA [XGTACX_site4891] | 6.84
48 | ATTGTGCACTTATATGCACACATTTTAGTTTTTTTT [CACACA_site2028] | 10.6
49 | ATTTTTTTTTTTTTATGTACATATTAAAAAAAATAT [XGTACX_site1829] | 7.01
50 | ACACATGTATTTGGTGCATGTTGTTAAAAAAATATT [TGCATGCA_site795] | 10.8
51 | AAAATAAAAAATTAATGTACTTAGAATTGTCACTAA [XGTACX_site1346] | 6.79
52 | CATACATATACTTTGTGTACATATATATATTATATA [XGTACX_site97] | 7.51
53 | AATTAAAAAATTATCACACATATATATATATATATA [CACACA_site5789] | 9.53
54 | CATATTATTATTTTGGTGCATACTTATATATATTTT | 9.74
55 | TGAACAGGTCATAATTTACACACTATATATTTTATT [CACACA_site8123] | 6.87
56 | ATAGAACAATTCAGAAGTACATAAAAAGAAAAATTT [XGTACX_site3015] | 6.9
57 | AAACAATTTGGGTGTACACATGATACGTTCGATGAG [CACACA_site5160] | 7.18
58 | GATTTTTAAAATATCACACATAAAAAAAAAAAAAAA [CACACA_site5516] | 6.96
